The nature of assay [1]: APR_HepG2_NuclearSize_24hr: Apredica 24-hour HepG2 Assay for Nuclear Size (AID 2282907). The following applies: high-content imaging, actives raise or lower the signal. In outline:
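Read-out: nuclear diameter from Hoechst 33342 (2 ug/mL) imaging of fixed HepG2 cells, 20x, six fields/well. Compounds ran at 0.39–200 uM for 24 hr, 0.5% DMSO final. Gain or loss was fitted bidirectionally relative to the DMSO baseline.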

Assay [2] can be described thus: APR_HepG2_CellLoss_24hr: Apredica 24-hour HepG2 Assay for Cell Loss (AID 2282908).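 As to AC50: fit in both directions so a hit may be cell loss or gain.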 The following applies: high-content imaging. An outline of the steps:
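Read-out: Hoechst 33342-stained nuclei counted by automated fluorescence imaging after formaldehyde fixation and Triton permeabilization. Ten concentrations, 0.39 to 200 uM, duplicate wells, 0.5% DMSO final. Gain or loss of signal fitted relative to DMSO baseline.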

The nature of assay [3]: APR_HepG2_MicrotubuleCSK_24hr: Apredica 24-hour HepG2 Assay for Microtubule CSK Stabilty (AID 2282909). Particulars: HepG2 microtubule cytoskeleton imaging, actives raise or lower the signal. In outline: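 Read-out: alpha-tubulin immunofluorescence intensity by automated high-content imaging of fixed HepG2 cells after 24 h compound treatment. Ten concentrations, 0.39 to 200 uM, in duplicate; DMSO 0.5% v/v. Taxol positive control; DMSO-normalized bidirectional curve fitting.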

Assay [4] can be described thus: APR_HepG2_MitoticArrest_24hr: Apredica 24-hour HepG2 Assay for Mitotic Arrest (AID 2282910). Particulars: high-content imaging, actives raise or lower the signal. An outline of the steps:
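Treatment lasted 24 hr in the human HepG2 line at 0.39–200 uM, solvent held at 0.5% DMSO. Fixed cells were stained with Hoechst 33342 and anti-phospho-histone H3, imaged at 20x, and analysed by gain- or loss-of-signal fitting against DMSO.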

A short description of assay [5]: APR_HepG2_MitoMembPot_24hr: Apredica 24-hour HepG2 Assay for Mitochondrial Membrane Potential (AID 2282911). The following applies: imaging, actives raise or lower the signal. In outline:
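HepG2, 24 hr dosing, 10 concentrations 0.39–200 uM, 0.5% DMSO final. Live-cell MitoTracker Red CMXRos 250 nM 30 min, then 3.7% formaldehyde fix. HCS fluorescence imaging, 20x; bidirectional fit vs DMSO baseline.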

Assay [6] is described as follows: APR_HepG2_MitoMass_24hr: Apredica 24-hour HepG2 Assay for Mitochondrial Mass (AID 2282912). The following applies: high-content imaging, actives raise or lower the signal. An outline of the steps:
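HepG2, 24 hr dosing, 10 concentrations 0.39–200 uM in duplicate, DMSO 0.5% final. MitoTracker Red CMXRos 250 nM, 30 min pre-fix; 3.7% formaldehyde fix. Imaging-based fluorescence intensity; gain/loss fit vs DMSO baseline.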

The nature of assay [7]: APR_HepG2_CellCycleArrest_72hr: Apredica 72-hour HepG2 Assay for Cell Cycle Arrest (AID 2282914). The following applies: high-content imaging, actives raise or lower the signal. An outline of the steps:
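HepG2, 72 hr exposure, 10-point 0.39–200 uM, duplicate, 0.5% DMSO final. Fix 3.7% formaldehyde 30 min RT, Triton X-100 0.5%, Hoechst 33342 2 ug/mL. ArrayScan 20x, six fields/well; DNA content per nucleus; bidirectional fit vs DMSO.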

Assay [8] can be described thus: APR_HepG2_CellLoss_72hr: Apredica 72-hour HepG2 Assay for Cell Loss (AID 2282915). Particulars: high-content imaging. In outline: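 HepG2 cells were exposed for 72 hr to compounds at 0.39–200 uM (ten concentrations, duplicate) in 0.5% v/v final DMSO. Nuclei were stained with Hoechst 33342 after 3.7% formaldehyde fixation, imaged at 20x, and counted; fits bidirectional versus DMSO.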

Assay [9] in a line: APR_HepG2_P-H2AX_72hr: Apredica 72-hour HepG2 Assay for H2AX Phosphorylation (AID 2282916).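 Also: phospho-histone H2A.x immunostain intensity per cell marking DNA damage.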 Particulars: imaging, actives raise or lower the signal. In outline:
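Readout: phospho-H2A.x immunofluorescence (FITC secondary) plus Hoechst nuclear stain, high-content imaging at 20x, six fields/well. HepG2, 72 hr compound exposure, 0.39–200 uM, final DMSO 0.5% v/v. Gain or loss fitted relative to DMSO baseline.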

Assay [10] in a line: APR_HepG2_MitoMembPot_72hr: Apredica 72-hour HepG2 Assay for Mitochondrial Membrane Potential (AID 2282917). Particulars: imaging, actives raise or lower the signal. An outline of the steps: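 HepG2 cells exposed 72 h to compounds at 0.39–200 uM (0.5% v/v DMSO, duplicates); MitoTracker Red CMXRos 250 nM loaded 30 min before 3.7% formaldehyde fixation, imaged by HCS fluorescence. Bidirectional fit versus DMSO.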

The nature of assay [11]: APR_HepG2_MitoticArrest_72hr: Apredica 72-hour HepG2 Assay for Mitotic Arrest (AID 2282918). The following applies: high-content imaging, actives raise or lower the signal. In outline: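 HepG2, 72 hr exposure, 0.39–200 uM in duplicate, 0.5% v/v DMSO final. Formaldehyde-fixed, Triton-permeabilized, anti-phospho-histone H3/FITC plus Hoechst. ArrayScan imaging at 20x; curves fit bidirectionally against DMSO baseline.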

The nature of assay [12]: APR_HepG2_P-H2AX_24hr: Apredica 24-hour HepG2 Assay for H2AX Phosphorylation (AID 2282920). The following applies: high-content imaging, actives raise or lower the signal. In outline: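 HCS fluorescence imaging of phospho-H2A.x immunostain (with Hoechst 33342 nuclear counterstain) in HepG2 after 24 hr compound exposure; 10 concentrations, 0.39–200 uM, duplicate wells, 0.5% v/v DMSO. Gain or loss of signal fitted relative to DMSO baseline.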

Assay [13] in a line: APR_HepG2_StressKinase_72hr: Apredica 72-hour HepG2 Assay for Stress Kinase (AID 2282921). The following applies: HepG2 stress kinase (phospho-c-Jun) imaging, actives raise or lower the signal. In outline: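 Phospho-c-Jun immunofluorescence measured by high-content imaging at 20x, six fields per well; bidirectional curve fitting against DMSO as baseline. Dosing: 0.39–200 uM, 72 h, 0.5% DMSO final.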

Assay [14] in a line: APR_HepG2_StressKinase_24hr: Apredica 24-hour HepG2 Assay for Stress Kinase (AID 2282922). The following applies: HepG2 stress kinase (phospho-c-Jun) imaging, actives raise or lower the signal. An outline of the steps: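 After 24 hr compound treatment (up to 200 uM, final DMSO 0.5% v/v), HepG2 cells are fixed and multiplex-labeled; phospho-c-Jun intensity is captured by high-content fluorescence imaging and analyzed relative to DMSO.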

A short description of assay [15]: APR_HepG2_MitoMass_72hr: Apredica 72-hour HepG2 Assay for Mitochondrial Mass (AID 2282924).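 Also: MitoTracker Red CMXRos stain intensity per cell imaged as mitochondrial mass.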 The following applies: high-content imaging, actives raise or lower the signal. In outline:
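Steps: treat HepG2 72 hr (0.39–200 uM, duplicate wells); load MitoTracker Red CMXRos, 250 nM, 30 min; fix with 3.7% formaldehyde, permeabilise with 0.5% Triton X-100; capture images, nuclei via Hoechst 33342; fit bidirectionally against DMSO.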

Assay [16] is described as follows: APR_HepG2_MicrotubuleCSK_72hr: Apredica 72-hour HepG2 Assay for Microtubule CSK Stabilty (AID 2282919). The following applies: HepG2 microtubule cytoskeleton, high-content imaging, actives raise or lower the signal. An outline of the steps:
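Ten-point dosing (0.39–200 uM, 0.5% DMSO) of HepG2 for 72 hr, with taxol as the cytoskeletal positive control. The cells were formaldehyde-fixed and then stained with alpha-tubulin/Cy5 and Hoechst. Imaging at 20x used a −2 um Z offset for tubulin.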

Assay [17] in a line: APR_HepG2_p53Act_72hr: Apredica 72-hour HepG2 Assay for p53 Activation (AID 2282923).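 Also: average cellular p53 protein immunofluorescence intensity in HepG2 cells.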 The following applies: high-content imaging, actives raise or lower the signal. An outline of the steps: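 Readout: p53 immunofluorescence quantified by automated high-content imaging at 20x, six fields per well, nuclei located via Hoechst. Dosing ran 72 hr over ten concentrations from 0.39 to 200 uM; bidirectional curve fitting against DMSO baseline.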

Assay [18] in a line: APR_HepG2_NuclearSize_72hr: Apredica 72-hour HepG2 Assay for Nuclear Size (AID 2282925). The following applies: high-content imaging, actives raise or lower the signal. In outline:
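Compounds (0.39–200 uM, final DMSO 0.5%) were applied to HepG2 for 72 hr. Cells were then formaldehyde-fixed, permeabilized and labelled with Hoechst 33342. Nuclear diameter was quantified from six images per well.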

Structures are written as SMILES. Calls of active or inactive are those of the source. The calls were made as follows: active = hit-call score of the fitted dose curve at least 0.9, where 1 is the maximum; inactive = score below 0.9.

Regarding `CCOC(=O)[C@]1(c2ccccc2)Oc2ccccc2[C@@H]1N`, the compound was called inactive in assay [1], in assay [5], in assay [7], in assay [10], in assay [14] and in assay [15]. For the same compound, the AC50 in [2] was 86.7 µM (active); in assay [3], 112 µM (active); in assay [4] it was 111 µM (active); in assay [6], 107 µM (active); in [8], 116 µM (active); in [9], 112 µM (active). Further, the AC50 in assay [11] was 90.8 µM (active); in assay [12], 120 µM (active); in assay [13], 109 µM (active).

Regarding `[O-][Cl+]O`, the call in [1], in [6], in [7], in assay [9], in assay [10] and in assay [11] was inactive. Further, the compound was classed as inactive in assay [16], in [13], in assay [17] and in assay [15]. In addition, the AC50 in [2] was 70.7 µM (active); in [3] it was 73.3 µM (active); in assay [4] it was 93.6 µM (active); in assay [5], 62.5 µM (active); in [8] it was 97.5 µM (active); in [12] it was 66.5 µM (active). The AC50 in assay [14] is 110 µM (active); in assay [18], 157 µM (active).

`Clc1ccccc1Cl`: the outcome in [1], in assay [2], in assay [3], in assay [4], in assay [5] and in [6] was inactive. For the same compound, the call in assay [7], in assay [8], in assay [9], in [10], in assay [11] and in [12] was inactive. Moreover, the compound was classed as inactive in assay [13], in assay [14] and in [15].

As to `O=C(Nc1ccccc1)c1ccccc1I`, the outcome in assay [1], in assay [2], in [3], in [4], in assay [5] and in assay [6] was inactive. In addition, the call in [7], in assay [9], in assay [10], in assay [11], in assay [12] and in assay [13] was inactive. In addition, the compound was called inactive in [14] and in assay [15]. The concentration at half-maximal activity (AC50) in [8] is 61.8 µM (active).

Take `CCCCOC(=O)c1ccccc1C(=O)OCc1ccccc1`: the outcome in assay [1], in assay [3], in assay [4], in [5], in assay [6] and in [9] was inactive. For the same compound, the compound was called inactive in assay [10], in [11], in assay [12], in assay [13], in assay [14] and in assay [15]. Further, the outcome in assay [18] was inactive. Besides, the AC50 is 48.5 µM (active) in assay [2], 92.5 µM (active) in [7], 60.3 µM (active) in [8] and 98.9 µM (active) in assay [17].

In the case of `CN(C)c1ccccc1`, the result in assay [1], in assay [2], in assay [3], in assay [4], in assay [5] and in assay [6] was inactive. For the same compound, the compound was classed as inactive in assay [7], in [8], in [9], in assay [10], in assay [11] and in assay [16]. Also, the call in assay [12], in [13], in [14], in [17] and in assay [15] was inactive.

Take `CN(C)c1ccc(C(=O)c2ccc(N(C)C)cc2)cc1`: the result in assay [1], in [5], in assay [6], in [10] and in [16] was inactive. Further, the AC50 is 1.64 µM (active) in assay [2]; 0.403 µM (active) in assay [3]; 0.538 µM (active) in assay [4]; 0.639 µM (active) in assay [7]; 1.75 µM (active) in assay [8]; 15.4 µM (active) in assay [9]. The AC50 in assay [11] was 16.5 µM (active); in assay [12] it was 26.7 µM (active); in assay [13] it was 9.87 µM (active); in [14] it was 14 µM (active); in [17] it was 0.292 µM (active); in assay [15] it was 0.855 µM (active). In addition, the concentration at half-maximal activity (AC50) in [18] was 1.91 µM (active).

Broadly, the AC50 is the midpoint of the concentration-response curve, whichever way the signal moves.

These data come from PubChem BioAssay (EPA / NIEHS).
